Assay [1] is described as follows: Human pregnane X receptor (PXR) small molecule agonists, qHTS cell viability counter screen (AID 1346977). Note: nearly all actives have a fitted effect of over 50% in size. Note: potency is the fitted concentration of half-maximal effect. Put shortly: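 Tox21 qHTS format; PXR-Luc HepG2, 2,000/well, charcoal-stripped FBS 5%. Cpd exposure 24hr. Read: CellTiter-Fluor fluorescence, multiplexed with luciferase.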
Background: qHTS replaces the single test concentration by a dilution series.

A short description of assay [2]: Caspase-3/7 induction in CHO-K1 cells by small molecules, qHTS cell viability counter screen (AID 1346979). Note: nearly all actives have a fitted effect of over 35% in size. Note: potency is the fitted concentration of half-maximal effect. Put shortly: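 CellTiter-Fluor viability check, qHTS format: wild-type CHO-K1, 16hr compound treatment, 1hr reagent incubation, fluorescence read.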
Assay [3] can be described thus: Caspase-3/7 induction in CHO-K1 cells by small molecules, qHTS assay (AID 1346980). Note: nearly all actives have a fitted effect of over 15% in size. Note: potency is the fitted concentration of half-maximal effect. Put shortly: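 Wild-type cells were seeded at 1,500 per well and settled 5 hr at 37 C, 5% CO2, then exposed to DMSO-dissolved compounds for 17 hr. Caspase-Glo 3/7 reagent was added, and luminescence was read after 30min at room temperature.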
The nature of assay [4]: Caspase-3/7 induction in HepG2 cells by small molecules, qHTS cell viability counter screen (AID 1346981). Note: nearly all actives have a fitted effect of over 30% in size. Note: potency is the fitted concentration of half-maximal effect. The method in brief: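 Wild-type HepG2 cells (2,000/well) were allowed to settle for 5 hr at 37 C, 5% CO2, then dosed with compounds in DMSO by pin transfer. After 16 hr at 37 C, CellTiter-Fluor was added and fluorescence read 1 hr later.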
In assay [5] the target is Nuclear receptor subfamily 1 group I member 2 (Homo sapiens) (UniProt O75469). Put plainly: Human pregnane X receptor (PXR) small molecule agonists, qHTS assay (AID 1346982). Note: nearly all actives have a fitted effect of over 35% in size. Note: potency is the fitted concentration of half-maximal effect. Put shortly:
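PXR-Luc HepG2 cells (CYP3A4 promoter-driven luciferase) were seeded in medium with 5% charcoal-stripped FBS, left 5 hr at 37 C, then exposed to compounds in DMSO for 24 hr. Luminescence was read after ONE-Glo addition.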

Assay [6] can be described thus: Caspase-3/7 induction in HepG2 cells by small molecules, qHTS assay (AID 1346978). Note: nearly all actives have a fitted effect of over 15% in size. Note: potency is the fitted concentration of half-maximal effect. Put shortly: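 Wild-type HepG2 cells (2,000/well) were settled 5 h at 37 C, 5% CO2, then exposed to compounds in DMSO for 17 h. Caspase-3/7 activity was read by luminescence 30 min after adding Caspase-Glo 3/7 reagent at room temperature.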
Assay [7] has as its target Nuclear receptor subfamily 1 group I member 2 (Rattus norvegicus) (UniProt Q9R1A7). Put plainly: Rat pregnane X receptor (rPXR) activation by small molecules, qHTS assay (AID 1346983). Note: nearly all actives have a fitted effect of over 20% in size. Note: potency is the fitted concentration of half-maximal effect. The conditions noted are these: rPXR luciferase reporter cells, One-Glo luminescence, 24 h; max activation: stronger effect = higher value. The method in brief: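 Cell-based rPXR luciferase reporter assay, 2,000 cells per well, rested 5hr at 37 C before compound addition in DMSO, then 24 hr at 37 C. One-Glo reagent was added and luminescence read after 30 min at room temperature.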

For assay [8], the target named is Nuclear receptor subfamily 1 group I member 2 (Homo sapiens) (UniProt O75469). Put plainly: CYP3A4 induction through human pregnane X receptor (PXR) by small molecules, qHTS assay (AID 1346984). Note: nearly all actives have a fitted effect of over 40% in size. The method in brief: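 DPX-2 cells (HepG2 co-transfected with PXR and CYP3A4 promoter-luciferase) treated with compounds 24 h at 37C; luciferin-IPA CYP3A4 substrate 3uM final added for 3 h, then One-Glo; luminescence read. qHTS format.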
Nuclear receptor subfamily 1 group I member 2 (Homo sapiens), sequence (O75469 whole entry, looked up): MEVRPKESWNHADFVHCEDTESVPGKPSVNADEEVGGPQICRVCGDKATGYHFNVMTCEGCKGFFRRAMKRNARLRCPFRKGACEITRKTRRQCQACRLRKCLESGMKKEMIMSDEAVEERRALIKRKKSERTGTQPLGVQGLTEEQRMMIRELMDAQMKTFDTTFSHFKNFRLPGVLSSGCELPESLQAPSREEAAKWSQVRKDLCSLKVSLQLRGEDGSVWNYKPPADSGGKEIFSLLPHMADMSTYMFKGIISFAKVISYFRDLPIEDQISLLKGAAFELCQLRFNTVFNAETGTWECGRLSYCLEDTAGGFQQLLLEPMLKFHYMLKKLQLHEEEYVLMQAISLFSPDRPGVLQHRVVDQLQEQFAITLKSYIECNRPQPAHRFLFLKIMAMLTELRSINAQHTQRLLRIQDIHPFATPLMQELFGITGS

The target is the same in assay [9]. The assay is described as follows: Human pregnane X receptor (PXR) activation by small molecules, qHTS assay (AID 1346985). Note: nearly all actives have a fitted effect of over 40% in size. Put shortly: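 DPX-2 cells (HepG2 co-transfected with a PXR response element and a CYP3A4-promoter luciferase construct) were seeded at 2,000 per well, rested 5 hr at 37C, then exposed to DMSO-dissolved compounds for 24 hr. Activation was read as luciferase luminescence.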

Assay [10] concerns the target Cytochrome P450 2D6 (Homo sapiens) (UniProt P10635). Put plainly: Cytochrome P450 Family 2 Subfamily D Member 6 (CYP2D6) small molecule antagonists: luciferase reporter qHTS assay (AID 1671196). Note: nearly all actives have a fitted effect of over 50% in size. Note: potency is the fitted concentration of half-maximal effect. Put shortly:
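CYP2D6 enzyme–substrate mix was held with compound for 10 min at room temperature, then NADPH regeneration solution was added and the reaction ran 1 h at room temperature. Luciferin product was detected by luminescence after 20 min with detection reagent.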
(In a reporter assay the amount or activity of a reporter protein is the signal.)

Where “and” joins values, the source holds several entries; their conditions need not be identical. Equal entries are not always repeated. Results filed as inconclusive are left out. More than one record can exist for a structure, and the calls need not agree. Calls of active or inactive are those of the source. Calls come from the whole dose curve; as a rule, active = well fitted curve in the direction sought with a large enough effect in the repeat runs; inconclusive = weak or mixed curves; inactive = no such curve, though single readings can be large; an effect the other way counts as inactive or inconclusive.
% is set by controls: 0 for no effect and ±100 for the full control effect.

Nuclear receptor subfamily 1 group I member 2 (Rattus norvegicus), sequence (Q9R1A7 whole entry, looked up): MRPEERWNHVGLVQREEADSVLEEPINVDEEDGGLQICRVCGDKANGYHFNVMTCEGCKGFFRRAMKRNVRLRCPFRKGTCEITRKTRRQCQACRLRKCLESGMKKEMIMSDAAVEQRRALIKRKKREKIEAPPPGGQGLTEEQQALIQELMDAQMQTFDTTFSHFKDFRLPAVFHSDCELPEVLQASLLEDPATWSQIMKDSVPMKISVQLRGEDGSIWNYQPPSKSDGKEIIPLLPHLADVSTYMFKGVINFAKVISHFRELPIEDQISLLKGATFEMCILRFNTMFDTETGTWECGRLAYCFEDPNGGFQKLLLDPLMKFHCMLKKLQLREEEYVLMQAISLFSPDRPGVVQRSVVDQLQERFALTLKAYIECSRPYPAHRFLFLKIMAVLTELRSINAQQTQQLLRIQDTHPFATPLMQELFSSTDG
Cytochrome P450 2D6 (Homo sapiens), sequence (P10635 whole entry, looked up): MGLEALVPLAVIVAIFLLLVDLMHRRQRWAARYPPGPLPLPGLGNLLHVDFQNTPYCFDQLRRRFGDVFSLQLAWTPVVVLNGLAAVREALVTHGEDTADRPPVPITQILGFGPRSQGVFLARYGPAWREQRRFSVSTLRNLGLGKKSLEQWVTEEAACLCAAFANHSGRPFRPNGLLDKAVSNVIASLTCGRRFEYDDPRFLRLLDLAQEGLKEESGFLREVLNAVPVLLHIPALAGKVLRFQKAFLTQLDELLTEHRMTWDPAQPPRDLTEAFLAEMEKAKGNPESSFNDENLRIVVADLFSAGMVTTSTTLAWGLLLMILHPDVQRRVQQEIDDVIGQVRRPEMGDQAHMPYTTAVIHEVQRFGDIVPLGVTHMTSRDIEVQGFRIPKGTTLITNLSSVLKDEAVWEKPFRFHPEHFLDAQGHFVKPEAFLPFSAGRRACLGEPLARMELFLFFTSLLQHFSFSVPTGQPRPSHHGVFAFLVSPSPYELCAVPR

For `CC(C)(Oc1ccc(Cl)cc1)C(=O)O`, the Potency entry in [1], in [2], in assay [3], in [4] and in assay [5] was “inactive” in each case.
Consider `CN1CCOCC1`, for which the Potency entry in [1], in [2], in [3] and in assay [4] was “inactive” each time.
Take `Cc1ccc(S(=O)(=O)O)cc1C`: the Potency entry in [1], in [6], in assay [3], in assay [4], in [5] and in assay [8] was “inactive” each time. In addition, the Potency result in assay [9] and in [10] was “inactive” in each case. The max activation in assay [7] was -0.712% (inactive).
As to `COC(=O)c1ccc(C)cc1`, the Potency result in assay [1], in assay [6], in [2], in assay [3], in [4] and in assay [5] was “inactive” each time. The Potency entry in assay [10] is “inactive”.
Consider `O=Cc1ccccc1C=O`, for which the Potency in [1] was 48.6 µM (active) and inactive; in assay [2], 15.4 µM (active) and inactive; in [3] it was 21.7 µM (active) and inactive; in assay [4], 30.6 µM (active) and inactive; in [5], 19.3 µM (active) and inactive. Also, the max activation in [7] is 5.06% (inactive). Also, the Potency entry in [8], in [9] and in assay [10] was “inactive” in each case.
Consider `Cc1ccc(N)c([N+](=O)[O-])c1`, for which the Potency result in [1], in assay [6], in assay [3], in [4] and in assay [5] was “inactive” in each case. In [10], the Potency is 39.4 µM (active) and inactive.
Regarding `C=C[C@@]1(C)CC(=O)[C@]2(O)[C@@]3(C)[C@@H](O)CCC(C)(C)[C@@H]3[C@H](O)[C@H](OC(C)=O)[C@@]2(C)O1`, the Potency entry in assay [1], in [6], in assay [3] and in [4] was “inactive” each time. Besides, the Potency was 68.6 µM (active) in [2]; 5.01 µM (active) in assay [7]; 63.3 µM (active) and inactive in assay [10].
As to `CC/C=C\C/C=C\C/C=C\CCCCCCCC(=O)O`, the Potency entry in assay [1], in [6], in assay [3], in assay [4], in assay [8] and in assay [9] was “inactive” each time. Further, the Potency result in assay [5] is “inactive and 61.1 µM (active)”; in assay [10], 19.8 µM (active). Further, the max activation in assay [7] is -1.32% (inactive).
Turning to `c1ccc2cc3ccccc3cc2c1`, the Potency entry in assay [1], in assay [6], in assay [3], in assay [4] and in assay [10] was “inactive” in each case. For the same compound, the Potency in assay [5] was 35.5 µM (active) and 21.7 µM (active).
As for `[O-]/[N+](=N\O)c1ccccc1`, the Potency result in assay [1], in [6], in [2], in [3], in assay [4] and in assay [10] was “inactive” each time.
As for `C=C[Si](OCCOC)(OCCOC)OCCOC`, the Potency entry in assay [1], in [6], in assay [3], in [4] and in [5] was “inactive” in each case. Besides, in [10], the Potency is 28.4 µM (active) and inactive.
Consider `C[C@]12CC[C@@H]3c4ccc(O)cc4CC[C@H]3[C@@H]1CC[C@H]2O`, for which the Potency result in [1], in assay [3], in [4] and in [10] was “inactive” in each case. The Potency in assay [6] was 11.1 µM (active); in [2], 49.4 µM (active) and 54.5 µM (active).
`CC1(C)C(C=C(Cl)Cl)C1C(=O)OCc1cccc(Oc2ccccc2)c1` (centres undefined): the Potency result in [1], in [2], in assay [3], in assay [4], in assay [8] and in assay [9] was “inactive” throughout. For the same compound, the Potency in assay [5] was 24.2 µM (active). In assay [7], the max activation was 4.94% (inactive).
For the compound `C=C[C@H]1CN2CC[C@H]1C[C@H]2[C@H](O)c1ccnc2ccc(OC)cc12`, the Potency in [1] is 30.6 µM (active). Also, the Potency result in [6], in assay [2], in assay [3] and in assay [4] was “inactive” throughout. Also, in assay [7], the max activation was -0.698% (inactive).
Regarding `CC/C(=C(/CC)c1ccc(O)cc1)c1ccc(O)cc1`, the Potency entry in [1], in [6], in [3] and in assay [4] was “inactive” in each case. Further, in assay [7], the max activation was 5.39% (inactive).
Regarding `COC(=O)CC(=O)OC`, the Potency result in [1], in assay [6], in [2], in assay [3], in [4] and in assay [10] was “inactive” in each case. Further, in assay [5], the Potency was 56.7 µM (active) and inactive.
Consider `COc1ccc2nc(N)sc2c1`, for which the Potency entry in assay [1], in [6], in assay [3] and in [4] was “inactive” each time. In addition, the Potency was 48.6 µM (active) and 21.7 µM (active) in assay [5]; 10 µM (active) and 63.3 µM (active) in assay [10].
Consider `Oc1ccc(C(c2ccc(O)cc2)C(Cl)(Cl)Cl)cc1`, for which the Potency result in assay [1], in assay [6], in assay [3] and in assay [10] was “inactive” each time. In assay [5], the Potency result is “inactive and 61.1 µM (active)”.
As for `CC(C)=CCO`, the Potency entry in [1], in assay [6], in assay [2], in assay [3], in assay [4] and in assay [10] was “inactive” in each case. Besides, the Potency in [5] was 62.6 µM (active) and inactive.

The record behind these values is PubChem BioAssay (Tox21).
